Where “and” joins values, the source holds several entries; their conditions need not be identical. Equal entries are not always repeated. Out of some 16,000 compounds screened, about 5,700 (36%) were called active. About 24% were inconclusive and are not listed. Calls come from the whole dose curve; as a rule, active = well fitted curve in the direction sought with a large enough effect; inconclusive = small, poorly fitted or top-dose-only effect, or effect the other way; inactive = no such curve, though single readings can be large or run the other way. This is one part of the list. Some structures have more than one record in an assay (separate samples or runs), and their calls can disagree.
Each compound was assayed against Cytochrome P450 1A2 (Homo sapiens) (UniProt P05177) (assay: Cytochrome panel assay with activity outcomes). Settings: recombinant CYP, pro-luciferin dealkylation, luminescence, p450-cyp1a2; series mostly up to 57.1 µM; activity, negative = inhibition: at the top concentration.
% is set by controls: 0 for no effect and ±100 for the full control effect.

Sequence of Cytochrome P450 1A2 (Homo sapiens) (P05177 whole entry, looked up): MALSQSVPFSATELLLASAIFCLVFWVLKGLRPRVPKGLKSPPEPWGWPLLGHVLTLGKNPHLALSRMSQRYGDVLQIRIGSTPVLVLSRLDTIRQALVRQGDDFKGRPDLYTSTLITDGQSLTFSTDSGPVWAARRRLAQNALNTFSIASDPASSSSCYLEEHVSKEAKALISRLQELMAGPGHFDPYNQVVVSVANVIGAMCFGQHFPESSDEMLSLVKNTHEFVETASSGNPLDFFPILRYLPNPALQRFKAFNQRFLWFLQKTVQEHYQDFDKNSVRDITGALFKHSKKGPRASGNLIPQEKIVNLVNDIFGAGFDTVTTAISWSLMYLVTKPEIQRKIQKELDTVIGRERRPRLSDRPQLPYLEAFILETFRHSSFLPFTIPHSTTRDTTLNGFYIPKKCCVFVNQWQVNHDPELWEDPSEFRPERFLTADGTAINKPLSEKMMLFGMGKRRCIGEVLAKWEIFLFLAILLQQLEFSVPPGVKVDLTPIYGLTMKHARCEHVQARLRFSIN

Structure (SMILES)	activity, negative = inhibition	AC50
CC(C)CNS(=O)(=O)c1cc(C(=O)N2CC(C)OC(C)C2)c(Cl)cc1Cl (centres undefined)	2.27% (inactive)	
COc1cccc(C(c2c(C)[nH]n(-c3ccccc3)c2=O)c2c(C)[nH]n(-c3ccccc3)c2=O)c1O		7.08 µM (active)
COc1ccc(C(=O)COC(=O)c2ccc(NC(=O)c3ccccc3)cc2)cc1	2.4% (inactive)	
Nc1nc2n[nH]nc2c(=O)[nH]1	-3.44% [at 25.6 µM] (inactive)	
COCCn1c(=O)c(CCc2ccccc2)nc2cnc(Oc3ccc(OC)cc3)nc21		15.8 µM (active)
C[C@@H]1/C=C\CC(=O)OC[C@H](C)C(=O)N2CCC[C@@H]2C(=O)OC1	-1.21% [at 11.4 µM] (inactive)	
CC(=O)NCCNc1nc(-c2ccccc2C(F)(F)F)nc2ccccc12		15.8 µM (active)
CCOC(=O)N/N=C1/C[C@@H](O)[C@@H](O)[C@@H]2[C@@H]3C(=O)N(Cc4ccccc4)C(=O)[C@H]3CC[C@H]12	-4.78% [at 11.4 µM] (inactive)	
Cn1c(=O)c(-c2cccc(Cl)c2)nc2cncnc21		0.501 µM (active)
Cc1ccc([C@@]2(C)CC/C(=N/N=C3\CC[C@](C)(c4ccc(C)c(C)c4)c4cc(C)c(C)cc43)c3cc(C)c(C)cc32)cc1C	-12.4% [at 11.4 µM] (inactive)	
CCOC(=O)C1CCCN(C(=O)CSCc2ccccc2)C1 (centres undefined)	-15.5% (inactive)	
CCS(=O)(=O)Nc1ccc(C2=NN(C(=O)c3ccco3)C(c3ccc(C)cc3)C2)cc1 (centres undefined)	-4.87% (inactive)	
O=C(NNC(=O)C1CC(c2cccnc2)=NO1)Nc1cccc(F)c1 (centres undefined)		14.1 µM (active)
CCOC(=O)C1CCN(C(=O)c2ccccc2NC(C)=O)CC1	6.29% (inactive)	
COC(=O)CC1C(=O)NCCN1C(=O)Nc1ccc(Cl)cc1 (centres undefined)	-14.1% (inactive)	
CCOC(=O)[C@@]12C[C@@H]1/C(=N/O)c1ccccc1O2		3.98 µM (active)
CO/N=C(/CNC(=O)c1ccc(Cl)cc1Cl)c1ccc(Cl)cc1		2.51 µM (active)
COc1ccccc1S(=O)(=O)Nc1ccc(-c2nnc3n2CCCCC3)cc1	0.614% (inactive)	
Cc1ccc(C(=O)COC(=O)CNC(=O)C(c2ccccc2)c2ccccc2)cc1[N+](=O)[O-]	-16.2% (inactive)	
N#Cc1cc2nc(O)c(O)nc2cc1[N+](=O)[O-]		inactive and 39.8 µM (active)
CC(C)C(=O)N[C@H]1CCCN1C(=O)/C=C\c1ccccc1	1.37% [at 11.4 µM] (inactive)	
Cc1cccn2c(/C=N/OCc3ccc(F)cc3)c(-c3ccc(Cl)cc3)nc12		2 µM (active)
COc1ccc(N2CCN(C(=S)Nc3cc(C)cc(C)c3)CC2)cc1	-5.23% (inactive)	
C/C(CCN1CCc2nc(-c3ccccc3)c(-c3ccccc3)cc2C1)=N\O[C@@H](C)CN1CCCc2nc(C)c(C)cc21	-2.64% [at 11.4 µM] (inactive)	
COc1ccc(NC(=O)C2CCN(C(=O)c3cccs3)CC2)c(OC)c1	-4.18% (inactive)	

Structure (SMILES)	activity, negative = inhibition	AC50
C=C(CC1([C@@H](NP(=O)(c2ccccc2)c2ccccc2)[C@H]2C[C@@H]2CCN(C(=O)OCC)S(=O)(=O)c2ccc(C)cc2)CC1)c1ccccc1	-5.84% (inactive)	
C#CCCCO/N=C1/C[C@@H](O)[C@@H](O)[C@@H]2[C@@H]3C(=O)N(C[C@@H]4CCCO4)C(=O)[C@H]3CC[C@H]12	-2.74% [at 11.4 µM] (inactive)	
O=C(NC(NCc1ccccc1)C(Cl)(Cl)Cl)c1cccnc1 (centres undefined)	-6.61% (inactive)	
CC1=NCC[N@@+]1(CCc1ccccc1)Cc1ccccc1	-17.6% [at 11.4 µM] (inactive)	
CC(=O)N[C@H](c1ccccc1)[C@@]1(C)C[C@@H]1[C@@H](C)C(=O)Nc1ccc2ccccc2c1		15.8 µM (active)
CC(C)(C)NC(=O)C(Cc1ccccc1)NS(=O)(=O)c1ccc2c(c1)CCC(=O)N2 (centres undefined)	-16.2% (inactive)	
O=C(O)CCc1nc(-c2ccccc2-n2cccc2)no1	-17.3% [at 2.29 µM] (inactive)	
Cc1ccc(Nc2nc(Cl)nc(N(C)C#N)n2)cc1		3.55 µM (active)
O=C(CCN1CCCCC1)N1CCc2c([nH]c3ccccc23)[C@H]1c1cccnc1	-19.7% [at 2.29 µM] (inactive)	
CCCCNC(=O)Cc1coc2ccc3ccccc3c12		4.47 µM (active)
O=C(c1ccncc1)N1CCC[C@@]2(CCN(c3ncccn3)C2)C1	-21.1% (inactive)	
Clc1cccc(Oc2cnc3ccccc3n2)c1		2.51 µM (active)
CN(C)c1ccc(-c2cncnc2NCc2cccs2)cc1		0.398 µM (active)
CC(C)(Oc1ccc(Cl)cc1)C(=O)Nc1ccncc1		20 µM (active)
CC(C)CC(=O)N1CCC(O)(CS(=O)(=O)Cc2ccc(Cl)cc2)CC1	11% (inactive)	
CCn1c(SCC(=O)NC2CCCc3ccccc32)nnc1-c1cccs1 (centres undefined)	-21.7% (inactive)	
O=C(NCC1COc2ccccc2O1)C1CCN(S(=O)(=O)c2cccc3nsnc23)CC1 (centres undefined)	-7.72% (inactive)	
Cc1cc(C)c(C)c(S(=O)(=O)ON2C(=O)c3ccccc3C2=O)c1C		28.2 µM (active)
Cc1cccc(NC(=O)CC2Nc3cccc4cccc(c34)NC2=O)c1 (centres undefined)		5.01 µM (active)
O=[N+]([O-])c1ccc(-c2cnc(SCc3ccccc3Cl)[nH]2)cc1		6.31 µM (active)
Cc1cccc(C)c1NC(=O)[C@H](C)N	-13.8% [at 25.6 µM] (inactive)	
CCCCOc1ccc(-c2nnn(CC(=O)c3c[nH]c4ccccc34)n2)cc1	9.73% (inactive)	
N[C@@H](C(=O)O)c1cc(O)ccc1Cl		15.8 µM (active)
COc1ccc(C(=O)N2CC3(CC(c4ccc(Cl)cc4)=NO3)C[C@H]2C(=O)NCC(N)=O)cc1 (some centres undefined)	-12.9% (inactive)	

From PubChem BioAssay AID1851 (National Center for Advancing Translational Sciences (NCATS), 2009)
